G9a inh: qHTS Assay for Inhibitors of Histone Lysine Methyltransferase G9a. Histone-lysine N-methyltransferase EHMT2 (Homo sapiens), Q96KQ7. G9a H3K9 monomethylation, AlphaScreen, 2 h. Potency, µM (highest dose often 102 µM), for the others: at the highest dose activity, negative = inhibition, actives largely listed as inhibitors. 350,000 compounds, 8.8% hits. AID 504332, 2011; note: % is set by controls: 0 for no effect and ±100 for the full control effect; nearly all actives have a fitted effect of over 75% in size
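Using a bead-based AlphaScreen, monomethylated H3K9 product from 2 h room-temperature reactions (G9a 20 nM, peptide 500 nM, SAM 20 uM) was detected with 0.5 ug/mL rabbit anti-H3K9me1 antibody.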
Sfp PPTase inh: qHTS Assay for Inhibitors of Bacillus subtilis Sfp phosphopantetheinyl transferase (PPTase); 4'-phosphopantetheinyl transferase ffp (Bacillus subtilis), Q9F4F7; Biochemical Sfp PPTase activity, qHTS; Potency, µM, inactives show largest response in the series, negative = inhibition, usual class: inhibitors; 310,000 compounds, 3.5% hits;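 note: the enzyme is Sfp with the accession as filed and its product quenches rhodamine fluorescence; 0% = enzyme reaction without inhibitor and -100% = no enzyme wells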
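Fluorescence-quenching assay with 15 nM Sfp, 5 uM rhodamine-CoA and 12.5 uM BHQ-2-labelled ybbR peptide in pH 7.6 Hepes/MgCl2 buffer. Enzyme was pre-incubated with compound for 15 min at room temperature. Rate was taken from the 30-min fluorescence change (525/598 nm).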
BAZ2B block: qHTS Assay for Inhibitors of BAZ2B; 360,000 compounds, 4.4% hits; Bromodomain adjacent to zinc finger domain protein 2B (Homo sapiens), Q9UIF8; AID 504333, 2011; Potency, µM (series often up to 114 µM), for inactives: at the top dose activity change, negative = inhibition, most hits filed as inhibitors; AlphaScreen BAZ2B-H3K14Ac peptide displacement; note: % is set by controls: 0 for no effect and ±100 for the full control effect; nearly all actives have a fitted effect of over 60% in size
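AlphaScreen luminescence quantifies BAZ2B engagement of H3K14Ac peptide; the protein and biotinylated peptide are both at 50 nM final, buffer PBS pH 7.4 with 0.01% Tween-20, all steps at room temperature.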
HP1b chromo inh: HTS for Inhibitors of HP1-beta Chromodomain Interactions with Methylated Histone Tails | AlphaScreen HP1-beta / biotin-H3K9me3 peptide binding | Potency, µM (doses to about 114 µM), for the others: top-dose activity change, negative = inhibition, actives largely listed as inhibitors | 390,000 compounds, 0.56% hits; note: nearly all actives have a fitted effect of over 70% in size
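AlphaScreen: HP1-beta (50 nM) preformed 30 min with biotin-H3(1-18)K9me3 peptide (50 nM) in PBS pH 7.4, 0.01% Tween-20. Compound added for 30 min at RT, then streptavidin donor/nickel chelate acceptor beads (10 ug/mL) for 30 min.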
JMJD2A Tudor inh: qHTS Assay for Inhibitors of JMJD2A-Tudor Domain; Lysine-specific demethylase 4A (Homo sapiens), O75164; AlphaScreen JMJD2A-Tudor / H3K4me3 peptide binding; Potency, µM (titrated, usually from 114 µM), inactives show top-dose activity change, negative = inhibition, hits mostly inhibitors; 390,000 compounds, 4.4% hits; AID 504339, 2011; note: % is set by controls: 0 for no effect and ±100 for the full control effect; nearly all actives have a fitted effect of over 50% in size
Target sequence (O75164 whole entry, looked up, the tested form may be a part): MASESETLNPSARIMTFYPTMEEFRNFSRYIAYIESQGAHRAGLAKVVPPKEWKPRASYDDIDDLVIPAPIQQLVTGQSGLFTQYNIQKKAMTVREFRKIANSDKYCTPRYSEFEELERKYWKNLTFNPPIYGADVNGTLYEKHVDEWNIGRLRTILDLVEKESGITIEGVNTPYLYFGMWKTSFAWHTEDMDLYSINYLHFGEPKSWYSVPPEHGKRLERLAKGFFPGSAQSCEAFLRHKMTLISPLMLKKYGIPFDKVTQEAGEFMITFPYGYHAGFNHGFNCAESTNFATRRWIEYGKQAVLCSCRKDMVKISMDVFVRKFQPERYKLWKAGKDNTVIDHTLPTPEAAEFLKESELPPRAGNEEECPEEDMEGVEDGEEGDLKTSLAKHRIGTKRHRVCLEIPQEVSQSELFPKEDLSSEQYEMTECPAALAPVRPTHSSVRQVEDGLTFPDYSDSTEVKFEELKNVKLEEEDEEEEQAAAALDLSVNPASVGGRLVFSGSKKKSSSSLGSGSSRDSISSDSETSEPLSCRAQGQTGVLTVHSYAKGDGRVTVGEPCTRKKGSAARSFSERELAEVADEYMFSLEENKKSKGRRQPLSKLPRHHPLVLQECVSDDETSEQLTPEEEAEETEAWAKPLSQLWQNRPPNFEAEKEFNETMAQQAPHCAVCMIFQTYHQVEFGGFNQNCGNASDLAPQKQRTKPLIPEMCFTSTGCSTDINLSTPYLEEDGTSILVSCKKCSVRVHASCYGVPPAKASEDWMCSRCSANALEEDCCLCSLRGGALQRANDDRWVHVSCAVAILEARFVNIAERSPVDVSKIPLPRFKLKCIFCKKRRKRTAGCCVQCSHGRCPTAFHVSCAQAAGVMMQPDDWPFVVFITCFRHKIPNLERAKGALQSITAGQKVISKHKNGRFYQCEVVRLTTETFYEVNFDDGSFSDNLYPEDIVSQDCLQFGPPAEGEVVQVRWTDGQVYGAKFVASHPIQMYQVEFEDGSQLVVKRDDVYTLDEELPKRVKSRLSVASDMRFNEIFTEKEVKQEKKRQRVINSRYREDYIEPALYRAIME
* hit, by the source's call; ? = inconclusive; . = no result given; [ ] = dose if it differs, or a comment. Compounds with a hit are over-represented: about 12% of the library has one in this group of screens. Calls come from the whole dose curve; as a rule, active = well fitted curve in the direction sought with a large enough effect; inconclusive = small, poorly fitted or top-dose-only effect, or another doubt; inactive = no such curve, though single readings can be large; an effect the other way counts as inactive or inconclusive. Potency is the fitted concentration of half-maximal effect.

SMILES	G9a inh	Sfp PPTase inh	BAZ2B block	HP1b chromo inh	JMJD2A Tudor inh
O=C(COC(=O)c1cccs1)NCc1ccco1	?	-3%	50µM*	50µM*	35µM*
CCc1ccccc1N=C1S/C(=C/c2ccccc2OCC(=O)N2CCOCC2)C(=O)N1C	?	?	?	28%	?
Cc1ccc(-c2nc3nc(C)cc(C)n3c2Nc2ccc3c(c2)OCCO3)cc1	?	.	?	-18%	?
COC(=O)[C@@]1(Cc2ccccc2)[C@H]2C(=O)N(C)C(=O)[C@H]2[C@H]2CN=C(SCC3CC3)N21	.	.	.	87%	?
Cc1cc2occ(CC(=O)NCc3cccs3)c2cc1C(C)C	-13%[59 µM]	1%	3%	22%	-7%
Cc1noc(NS(=O)(=O)c2ccc(NC(=O)C34CC5CC(C3)CC(n3cnc(Cl)n3)(C5)C4)cc2)c1C	-30%[59 µM]	7%	-26%	43%	-7%[57.1 µM]
COc1cc(/C=N/n2cnn(Cc3ccccc3Cl)c2=S)cc(OC)c1OC	32µM*	?	-24%	-19%	-29%
CCCn1c(CCc2ccccc2)n[nH]c1=S	40µM*	4%	8%	16%	4.5µM*
O=C(CN1CCN(S(=O)(=O)c2ccc(Cl)cc2)CC1)Nc1ccc2c(c1)OCCO2	50µM*	16%	-7%	8%	-18%[11.4 µM]
COc1ccc(CN2CCSCC2)c(OC)c1C	10µM*	-5%	79µM*	?	4µM*
CCCCCN1C(C(=O)c2ccccc2)=C(NC(=O)c2ccc(OC)c(OC)c2)c2ccccc2S1(=O)=O	-28%[59 µM]	.	-18%	14%	-27%
O=C(NCc1cccs1)C1CCC(CNS(=O)(=O)c2cccs2)CC1 (stereo not given)	-5%	5%	4%	40%	6%
Cc1ccc(NC(=O)c2ccc3c(c2)S(=O)(=O)c2ccccc2C3=O)cc1S(=O)(=O)N1CCOCC1	-3%[59 µM]	-3%	-14%	7%	-12%
COc1ccc(NC(=O)/C=C/c2cccc(F)c2)cn1	2%[59 µM]	13%	-5%	9%	-30%
Nc1ccc2nc(CCCO)[nH]c2c1	28µM*	4%	50µM*	34%	-10%
O=C(CC1CCCCC1)NCCOc1ccccc1	9%[59 µM]	4%	-2%	17%	50µM*
COc1ccccc1N1CCN(c2ccc([N+](=O)[O-])cc2Cl)CC1	3.2µM*	-5%	?	?	?
COc1ccc(S(=O)(=O)Nc2cc3c(cc2NCc2ccccc2)n(C)c(=O)n3C)cc1OC	13µM*	.	50µM*	-11%	?
CCn1c(/C=C2\C(=O)N(C)c3ccccc32)nc2ccccc2c1=O	-16%[59 µM]	13%	56µM*	-12%	?
CC(=O)Nc1cc(NC(C)=O)cc(-c2nc3ccccc3[nH]2)c1	-2%	12%	50µM*	?	-10%
CCN(CC)c1ccc(S(=O)(=O)N2CCOCC2)cc1NC(=O)Nc1ccccc1	.	.	.	1%	-10%
COc1ccc(/C=C2\SC(=S)N(N3C(=O)CCC3=O)C2=O)cc1O	8.9µM*	-44%	?	-8%	-12%
O=C(O)CC1CCS(=O)(=O)C1 (stereo not given)	16%[59 µM]	15%	19%	14%	-22%
O=C(CC1C(=O)NCCN1CC1CCCCC1)NCCc1ccc(F)cc1 (stereo not given)	-34%	7%	-25%	33%	-12%
COc1ccc(CCNC(=O)CN2CCC(C(N)=O)CC2)cc1	29%	-14%	13%	19%	11%[57.1 µM]
SMILES	G9a inh	Sfp PPTase inh	BAZ2B block	HP1b chromo inh	JMJD2A Tudor inh
N#CC(c1ccc(Cl)nn1)c1c(F)cccc1Cl (stereo not given)	-17%[59 µM]	-1%	-3%	38%	-15%
COc1ccc(NC(=O)Cn2c(=O)c(-c3cc(C)ccc3NC(C)=O)nc3ccccc32)c(OC)c1	-30%[59 µM]	.	3%	35%	-10%
COc1ccc2c(ccc[n+]2[O-])c1	.	.	.	-7%	-14%
NC(N)=N/N=C/c1ccc(OCc2ccccc2)c(OCc2ccccc2)c1	?	56µM*	40µM*	?	?
O=C(NNC(=S)NC(=O)c1ccc(Br)cc1)c1ccc([N+](=O)[O-])cc1	-9%[0.501 µM]	-12%	3%	-15%	-33%
CC(c1ccccc1F)n1cc(C(=O)NCCc2ccco2)nn1 (stereo not given)	50µM*	-16%	-12%	19%	-15%
CCOCCCNC(=S)N1CCCN(c2nc3c(C)c(C)ccc3cc2C#N)CC1	-2%	9%	-4%	102%	41%
CCc1ccccc1OCCCN1CCCC1	50µM*	-2%	?	-15%	-89%
COc1ccc(N2C3=C(C(=O)CC(C)(C)C3)C(c3cnn(C)c3)C3=C2CC(C)(C)CC3=O)cc1	-23%	10%	11%	41%	1%
O=C(NCCCSc1ccccc1)c1cccnc1	28µM*	15%	-35%	37%	2%
O=S(=O)(CCSc1ccc(C(F)(F)F)cn1)c1ccc(Cl)cc1	21%	8%	-4%	105%	57%
Cc1ccc(CNC(=O)c2cc3c(=O)n(C)c4ccccc4c3n2C)o1	?	56µM*	13%	30%	-11%
COCCNC(=S)NCc1cccs1	28µM*	2%	-5%	18%	-1%
CC(C)(C)NC(=O)CSc1nnc(NC(=O)CCn2cnc3ccccc3c2=O)s1	-4%[59 µM]	1%	10%	21%	25µM*
CC(C)(C)NC(=O)C1CC(=O)OC12CCCCC2 (stereo not given)	14%	12%	17%	18%	1%
COc1ccc2c(c1)c1ncnc(N3CCN(Cc4ccc5c(c4)OCO5)CC3)c1n2C	-43%[59 µM]	-2%	0%	.	.
Cc1ccc(S(=O)(=O)n2cnc3ccccc32)cc1[N+](=O)[O-]	-7%[2.33 µM]	-1%	2%	17%	-1%
COc1cc(/C=C2/NC(=O)N(Cc3ccccc3F)C2=O)cc(OC)c1O	35µM*	-14%	1%	33%	-20%
Cc1nn(CCCC(=O)NCCc2ccccc2)c(C)c1[N+](=O)[O-]	1%	19%	-14%	11%	-13%
CCOc1cc(C2C(C#N)=C(N)SC(N)=C2C#N)ccc1OCCN1CCOCC1	2.5µM*	-87%	-31%	?	45µM*
Cc1ccc(S(=O)(=O)Cn2nnnc2C(C(C)C)N2CCc3ccccc3C2)cc1 (stereo not given)	?	-29%	?	3%	28µM*
CCNc1nc(NCC)n2c(SCC(=O)Nc3ccc(F)cc3[N+](=O)[O-])nnc2n1	30%[12.7 µM]	9%	-24%	2%	-27%
Cc1ccc2c(c1)c1c(n2C)C(=O)CCC1	12%[12.7 µM]	-15%	17%	63%	16%
CCOc1cc(S(=O)(=O)N(CC)CC)ccc1F	-37%[59 µM]	8%	?	24%	12%

Screening data deposited in PubChem by National Center for Advancing Translational Sciences (NCATS).
